Results reported in PubChem BioAssay (NCI).
Several values for one entry are separate records, joined by “and”; a condition that tells them apart may be missing. Identical values can stand only once. This is part of a sample that, as a whole, favours compounds with a hit. Of some 79,000 tested, about 15% had one in any assay. A structure can be active in one record and inactive in another. Activity calls are given as the source filed them. No stated cut-off is given here; in the data, active means growth inhibition above about 70%; inactive means the rest.

Test: NCI Yeast Anticancer Drug Screen. Data for the mlh1 rad18 strain (AID 175)
Conditions: S. cerevisiae mlh1 rad18 strain growth inhibition; at 50.0 µM; stronger effect = higher value
How it was run: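 Inhibition values reflect reduced growth of mutant yeast versus vehicle-treated controls following compound exposure; the mutations affect DNA damage repair.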

| Compound | growth inhibition |
| --- | --- |
| CC(C)(C)CC(C)(C)c1ccc(O)cc1 | 99.6% (active) |
| CC[n+]1c(/C=C/c2ccc(N(CCCl)CCCl)cc2)ccc2cc(I)ccc21 | 88.7% (active) |
| CCCCCCC1CCC2CCCC(C)N12 (centres undefined) | 74.9% (active) |
| C[N+](C)(C)CC1CCC(C[N+](C)(C)C)C1=O (centres undefined) | -14.2% (inactive) |
| CCC[CH2][Sn]1([CH2]CCC)[O]C(=O)c2cc(C)ccc2[O]1 | 89% (active) |
| COc1ccc(CC2C(=O)NC(C)C(=O)N(C)C3C(=O)N(C)C(Cc4ccc(O)c(c4)Oc4ccc(cc4)C3O)C(=O)NC(C)C(=O)NC(C)C(=O)N2C)cc1 (centres undefined) | 63% (inactive) |
| CC(=O)Nc1cccc([As+](C)(c2cccc(NC(C)=O)c2)c2cccc(NC(C)=O)c2)c1 | 8.65% (inactive) |
| COC1OC(COC(C)=O)C(OC(C)=O)C(OC(C)=O)[C]1(OC(C)=O)[Hg][O]C(C)=O (centres undefined) | 99.7% (active) |
| CCOC(=O)C(NC(=O)C(Cc1ccc(N(CCCl)CCCl)cc1)NC(C)=O)C(C)C (centres undefined) | 18.9% (inactive) and -0.25% (inactive) |
| CN1c2cccc[c]2[Sn]([CH3])([CH3])[c]2ccccc21 | 99.3% (active) |
| Cc1ccc(C(=O)OC(C(=O)O)C(OC(=O)c2ccc(C)cc2)C(=O)O)cc1 (centres undefined) (tested in a mixture with another compound) | 12.3% (inactive) and 92.5% (active) |
| CC(C)(c1ccccc1)c1ccc(O)cc1 | 99.5% (active) |
| CC1(C)N=C(N)N=C(N)N1CCCOc1ccc(NC(=O)c2ccc(S(=O)(=O)F)cc2)cc1 | 21.4% (inactive) |
| CC1=CC2OC3CC4OC(=O)/C=C/C=C/C(=O)OCCC(C)C(O)C(=O)OCC2(CC1O)C4(C)C31CO1 (centres undefined) | 91.5% (active) |
| C=CCOc1cc2c(ccc1=O)-c1c(cc(OC)c(OC)c1OC)CCC2NC(C)=O (centres undefined) | 95.5% (active) |
| c1ccc2c(c1)[As]=c1ccccc1=[As]2 (centres undefined) | 91.4% (active) |
| CCC(C)(c1ccc(O)cc1)c1ccc(O)cc1 | 98.7% (active) |
| COc1cc(C2c3cc4c(cc3[C@@H](Nc3ccc(F)cc3)C3COC(=O)[C@H]23)OCO4)cc(OC)c1O (some centres undefined) | 88.1% (active) |
| CC(C)(C)OC(=O)NC(CSC(c1ccccc1)(c1ccccc1)c1cccs1)C(=O)O (centres undefined) | 83.2% (active) |
| CCOP(=S)(OCC)OC(c1ccc(Cl)cc1)c1ccc(Cl)cc1 | 11.6% (inactive) |

| Compound | growth inhibition |
| --- | --- |
| COc1ccc(OC)c(C=O)c1 | -8% (inactive) |
| CC(=O)Oc1cccc2c1CC(C[Se]c1ccccc1)C(=O)O2 (centres undefined) | 74.2% (active) |
| CCOC(=S)S | 99.2% (active) |
| CC(NCCN(C)C)C1CC2CCCCN2C1 (centres undefined) | 33% (inactive) |
| Nc1ncc(CCCCc2ccc(NC(=O)Nc3ccc(S(=O)(=O)F)cc3)cc2)c(N)n1 | 99.2% (active) |
| CC#N.FC(F)(F)C#CC(F)(F)F.FC(F)(F)C#CC(F)(F)F.FC(F)(F)C#CC(F)(F)F.[W] | 99.3% (active) |
| [Cl][Hg][CH2]CC1CC=CCC1 (centres undefined) | 99.5% (active) |
| CC(=O)O[C@H]1CC[C@H]2[C@@H]3CCC4=CC(=O)CC[C@@H]4[C@H]3CC[C@]12C | 97.3% (active) |
| c1ccc(P(CCP(c2ccccc2)c2ccccc2)CCP(c2ccccc2)c2ccccc2)cc1 | 91.8% (active) |
| Cc1cc(NCc2ccccc2)c2ccccc2[n+]1CCCCCCCCCC[n+]1c(C)cc(NCc2ccccc2)c2ccccc21 | 86.2% (active) |
| CCCCC(CC)CNP(=S)(NCC(CC)CCCC)NCC(CC)CCCC (centres undefined) | 69.1% (inactive) |
| Nc1c(Br)cc(Br)c2c1C(=O)c1ccccc1C2=O | 4.5% (inactive) |
| O=[N+]([O-])/C=C/c1cc2c(cc1Br)OCO2 | 98.5% (active) |
| CC(Br)CN(CC(C)Br)c1ccc2c(c1)Cc1ccccc1-2 (centres undefined) | 91.7% (active) |
| c1ccc2c[n+](CCCCCCCCCC[n+]3ccc4ccccc4c3)ccc2c1 | 88.1% (active) |
| CCC[CH2][Sn]([N]=C=S)([N]=C=S)[N]=C=S.O=P(c1ccccc1)(c1ccccc1)c1ccccc1.O=P(c1ccccc1)(c1ccccc1)c1ccccc1 | 75.3% (active) |
| CN(CCC(N)CC(=O)NC1C=CC(n2ccc(N)nc2=O)OC1C(=O)O)C(=N)N (centres undefined) | 90.6% (active) and 90.7% (active) |
| O=C1C=CC(=O)N1c1cccc2ccccc12 (tested in a mixture with another compound) | 12.2% (inactive) |
| CN(C)c1ccc(N=Cc2c([O-])ccc3ccccc23)cc1.[C-]#[O+].[C-]#[O+].[Ir] | 71.1% (active) |
